# Results taken from ChEMBL document CHEMBL1961873, “Compounds: GSK PKIS; Assays: Nanosyn kinase panel” (2012).
# Experiments:
# [1] = biological target: T1, Inhibitor of nuclear factor kappa-B kinase subunit epsilon (Homo sapiens) (UniProt Q14164); conditions: at 1 µM;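 also: reported values are averaged percent inhibition figures against human IKKε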
# T1 sequence (whole entry): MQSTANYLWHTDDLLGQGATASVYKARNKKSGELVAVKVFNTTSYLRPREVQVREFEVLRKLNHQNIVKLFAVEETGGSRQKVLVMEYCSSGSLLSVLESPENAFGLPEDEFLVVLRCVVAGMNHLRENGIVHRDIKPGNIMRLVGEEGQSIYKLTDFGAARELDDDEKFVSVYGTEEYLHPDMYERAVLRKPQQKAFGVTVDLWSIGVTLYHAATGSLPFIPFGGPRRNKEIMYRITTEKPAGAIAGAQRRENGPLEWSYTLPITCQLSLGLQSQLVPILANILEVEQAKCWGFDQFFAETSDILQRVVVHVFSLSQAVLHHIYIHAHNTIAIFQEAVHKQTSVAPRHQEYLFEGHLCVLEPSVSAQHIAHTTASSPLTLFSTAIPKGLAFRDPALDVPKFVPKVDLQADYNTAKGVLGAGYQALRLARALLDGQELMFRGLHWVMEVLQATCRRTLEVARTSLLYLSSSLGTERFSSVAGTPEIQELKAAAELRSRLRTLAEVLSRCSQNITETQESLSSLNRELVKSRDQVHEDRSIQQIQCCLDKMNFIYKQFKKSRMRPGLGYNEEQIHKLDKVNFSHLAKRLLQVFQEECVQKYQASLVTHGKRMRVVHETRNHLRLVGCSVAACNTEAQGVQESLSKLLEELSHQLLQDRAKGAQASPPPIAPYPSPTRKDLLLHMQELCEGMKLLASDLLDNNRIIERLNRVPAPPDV
# [2] = biological target: T2, Serine/threonine-protein kinase Nek1 (Homo sapiens) (UniProt Q96PY6); conditions: at 0.1 µM
# T2 sequence (whole entry): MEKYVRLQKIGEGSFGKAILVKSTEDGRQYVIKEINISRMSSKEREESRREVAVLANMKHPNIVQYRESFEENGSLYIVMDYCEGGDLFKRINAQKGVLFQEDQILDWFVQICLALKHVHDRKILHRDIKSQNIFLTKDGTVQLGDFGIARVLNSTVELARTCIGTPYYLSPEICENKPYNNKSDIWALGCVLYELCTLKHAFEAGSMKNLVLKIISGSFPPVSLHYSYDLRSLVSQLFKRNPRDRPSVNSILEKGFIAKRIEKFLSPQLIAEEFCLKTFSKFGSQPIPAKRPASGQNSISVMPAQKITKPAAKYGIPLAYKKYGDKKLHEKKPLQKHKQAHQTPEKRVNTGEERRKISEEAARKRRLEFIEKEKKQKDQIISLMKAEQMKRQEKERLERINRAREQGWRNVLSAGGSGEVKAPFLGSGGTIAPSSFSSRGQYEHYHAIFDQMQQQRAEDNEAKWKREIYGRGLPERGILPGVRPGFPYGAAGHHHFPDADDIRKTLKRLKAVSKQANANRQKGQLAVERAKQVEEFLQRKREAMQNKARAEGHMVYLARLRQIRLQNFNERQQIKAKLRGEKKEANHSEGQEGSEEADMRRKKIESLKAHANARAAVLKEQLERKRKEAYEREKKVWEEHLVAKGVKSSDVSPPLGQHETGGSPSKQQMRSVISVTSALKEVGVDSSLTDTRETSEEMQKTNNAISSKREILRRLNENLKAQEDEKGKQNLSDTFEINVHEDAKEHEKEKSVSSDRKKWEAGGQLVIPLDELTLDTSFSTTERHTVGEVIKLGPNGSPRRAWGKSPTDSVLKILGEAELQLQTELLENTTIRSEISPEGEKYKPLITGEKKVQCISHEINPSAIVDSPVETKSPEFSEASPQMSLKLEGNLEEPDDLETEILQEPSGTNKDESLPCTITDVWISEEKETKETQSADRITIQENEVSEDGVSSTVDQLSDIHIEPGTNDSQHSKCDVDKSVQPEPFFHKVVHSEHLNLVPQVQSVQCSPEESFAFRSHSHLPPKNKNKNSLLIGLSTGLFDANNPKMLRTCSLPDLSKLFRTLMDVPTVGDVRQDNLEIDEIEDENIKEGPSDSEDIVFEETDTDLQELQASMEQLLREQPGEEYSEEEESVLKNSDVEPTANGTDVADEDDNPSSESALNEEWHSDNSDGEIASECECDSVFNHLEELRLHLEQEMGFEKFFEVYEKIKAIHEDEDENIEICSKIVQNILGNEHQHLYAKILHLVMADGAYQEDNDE
# [3] = biological target: T2, Serine/threonine-protein kinase Nek1 (Homo sapiens); conditions: at 1 µM
# [4] = biological target: T3, Serine/threonine-protein kinase Nek2 (Homo sapiens) (UniProt P51955); conditions: at 0.1 µM
# T3 sequence (whole entry): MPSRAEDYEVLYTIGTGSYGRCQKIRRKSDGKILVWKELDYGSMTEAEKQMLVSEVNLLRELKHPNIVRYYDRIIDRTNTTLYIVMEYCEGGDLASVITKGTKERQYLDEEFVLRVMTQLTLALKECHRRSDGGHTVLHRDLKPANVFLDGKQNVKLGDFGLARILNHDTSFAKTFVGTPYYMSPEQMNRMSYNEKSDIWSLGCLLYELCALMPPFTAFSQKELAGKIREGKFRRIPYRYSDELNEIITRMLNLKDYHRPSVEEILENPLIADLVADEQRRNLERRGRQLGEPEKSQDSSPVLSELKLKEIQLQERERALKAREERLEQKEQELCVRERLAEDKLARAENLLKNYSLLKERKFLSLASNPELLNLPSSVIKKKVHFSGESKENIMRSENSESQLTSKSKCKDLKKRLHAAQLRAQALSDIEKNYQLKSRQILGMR
# [5] = biological target: T3, Serine/threonine-protein kinase Nek2 (Homo sapiens); conditions: at 1 µM
# [6] = biological target: Serine/threonine-protein kinase Nek6 (Homo sapiens) (UniProt Q9HC98); conditions: at 0.1 µM
# [7] = biological target: Serine/threonine-protein kinase Nek6 (Homo sapiens) (UniProt Q9HC98); conditions: at 1 µM
# [8] = biological target: Serine/threonine-protein kinase Nek7 (Homo sapiens) (UniProt Q8TDX7); conditions: at 0.1 µM
# [9] = biological target: Serine/threonine-protein kinase Nek7 (Homo sapiens) (UniProt Q8TDX7); conditions: at 1 µM
# [10] = biological target: T4, Serine/threonine-protein kinase Nek9 (Homo sapiens) (UniProt Q8TD19); conditions: at 0.1 µM
# T4 sequence (whole entry): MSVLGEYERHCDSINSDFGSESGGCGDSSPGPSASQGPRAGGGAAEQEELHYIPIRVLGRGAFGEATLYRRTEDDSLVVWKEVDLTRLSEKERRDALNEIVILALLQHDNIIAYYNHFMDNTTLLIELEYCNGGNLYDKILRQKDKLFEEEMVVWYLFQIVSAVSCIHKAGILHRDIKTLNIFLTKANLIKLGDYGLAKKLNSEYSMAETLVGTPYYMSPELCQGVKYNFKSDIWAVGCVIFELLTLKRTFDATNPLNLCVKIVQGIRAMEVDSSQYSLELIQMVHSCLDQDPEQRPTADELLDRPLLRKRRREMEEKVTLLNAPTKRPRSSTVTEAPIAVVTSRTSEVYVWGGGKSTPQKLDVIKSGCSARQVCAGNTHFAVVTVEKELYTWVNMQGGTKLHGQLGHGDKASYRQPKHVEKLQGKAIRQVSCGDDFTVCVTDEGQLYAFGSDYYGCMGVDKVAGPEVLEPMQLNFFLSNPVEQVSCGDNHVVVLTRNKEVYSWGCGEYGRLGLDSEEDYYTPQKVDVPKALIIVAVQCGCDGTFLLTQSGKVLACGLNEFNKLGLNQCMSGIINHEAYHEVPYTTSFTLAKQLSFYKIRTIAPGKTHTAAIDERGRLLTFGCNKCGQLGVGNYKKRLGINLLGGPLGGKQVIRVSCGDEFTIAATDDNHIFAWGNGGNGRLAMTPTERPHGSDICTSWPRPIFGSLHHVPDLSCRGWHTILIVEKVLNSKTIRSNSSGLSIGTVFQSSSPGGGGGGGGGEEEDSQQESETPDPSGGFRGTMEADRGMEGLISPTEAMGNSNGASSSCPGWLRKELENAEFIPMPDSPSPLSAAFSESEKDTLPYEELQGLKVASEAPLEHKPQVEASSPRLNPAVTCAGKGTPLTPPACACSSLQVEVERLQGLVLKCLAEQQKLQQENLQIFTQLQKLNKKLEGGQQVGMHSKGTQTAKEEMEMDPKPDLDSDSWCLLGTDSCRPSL
# [11] = biological target: T4, Serine/threonine-protein kinase Nek9 (Homo sapiens); conditions: at 1 µM
# [12] = biological target: Serine/threonine-protein kinase PLK1 (Homo sapiens) (UniProt P53350); conditions: at 0.1 µM
# [13] = biological target: Serine/threonine-protein kinase PLK1 (Homo sapiens) (UniProt P53350); conditions: at 1 µM
# [14] = biological target: T5, Dual specificity protein kinase TTK (Homo sapiens) (UniProt P33981); conditions: at 0.1 µM
# T5 sequence (whole entry): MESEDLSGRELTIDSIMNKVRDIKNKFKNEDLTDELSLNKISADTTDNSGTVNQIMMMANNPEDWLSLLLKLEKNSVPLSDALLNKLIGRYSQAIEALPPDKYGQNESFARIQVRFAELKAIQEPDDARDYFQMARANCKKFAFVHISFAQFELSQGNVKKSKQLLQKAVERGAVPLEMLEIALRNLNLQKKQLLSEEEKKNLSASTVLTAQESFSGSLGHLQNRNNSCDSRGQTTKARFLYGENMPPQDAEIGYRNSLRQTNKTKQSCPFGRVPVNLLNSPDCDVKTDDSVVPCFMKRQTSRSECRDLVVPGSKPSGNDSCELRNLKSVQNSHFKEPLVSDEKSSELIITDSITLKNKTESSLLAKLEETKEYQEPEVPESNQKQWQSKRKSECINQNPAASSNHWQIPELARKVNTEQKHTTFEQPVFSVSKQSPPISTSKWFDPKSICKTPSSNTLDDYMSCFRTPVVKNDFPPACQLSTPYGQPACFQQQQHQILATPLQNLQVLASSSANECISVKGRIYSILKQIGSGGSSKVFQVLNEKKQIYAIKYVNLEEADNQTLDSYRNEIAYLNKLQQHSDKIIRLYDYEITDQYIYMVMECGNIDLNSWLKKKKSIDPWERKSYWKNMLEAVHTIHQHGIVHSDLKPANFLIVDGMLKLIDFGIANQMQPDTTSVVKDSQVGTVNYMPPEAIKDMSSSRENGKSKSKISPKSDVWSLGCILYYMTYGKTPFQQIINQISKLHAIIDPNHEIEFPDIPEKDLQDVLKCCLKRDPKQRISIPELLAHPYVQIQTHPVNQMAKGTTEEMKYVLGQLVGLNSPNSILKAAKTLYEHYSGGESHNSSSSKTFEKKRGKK
# [15] = system: T6, Receptor-type tyrosine-protein kinase FLT3 (Homo sapiens), P36888 [D835Y]; conditions: at 1 µM
# T6 sequence (whole entry): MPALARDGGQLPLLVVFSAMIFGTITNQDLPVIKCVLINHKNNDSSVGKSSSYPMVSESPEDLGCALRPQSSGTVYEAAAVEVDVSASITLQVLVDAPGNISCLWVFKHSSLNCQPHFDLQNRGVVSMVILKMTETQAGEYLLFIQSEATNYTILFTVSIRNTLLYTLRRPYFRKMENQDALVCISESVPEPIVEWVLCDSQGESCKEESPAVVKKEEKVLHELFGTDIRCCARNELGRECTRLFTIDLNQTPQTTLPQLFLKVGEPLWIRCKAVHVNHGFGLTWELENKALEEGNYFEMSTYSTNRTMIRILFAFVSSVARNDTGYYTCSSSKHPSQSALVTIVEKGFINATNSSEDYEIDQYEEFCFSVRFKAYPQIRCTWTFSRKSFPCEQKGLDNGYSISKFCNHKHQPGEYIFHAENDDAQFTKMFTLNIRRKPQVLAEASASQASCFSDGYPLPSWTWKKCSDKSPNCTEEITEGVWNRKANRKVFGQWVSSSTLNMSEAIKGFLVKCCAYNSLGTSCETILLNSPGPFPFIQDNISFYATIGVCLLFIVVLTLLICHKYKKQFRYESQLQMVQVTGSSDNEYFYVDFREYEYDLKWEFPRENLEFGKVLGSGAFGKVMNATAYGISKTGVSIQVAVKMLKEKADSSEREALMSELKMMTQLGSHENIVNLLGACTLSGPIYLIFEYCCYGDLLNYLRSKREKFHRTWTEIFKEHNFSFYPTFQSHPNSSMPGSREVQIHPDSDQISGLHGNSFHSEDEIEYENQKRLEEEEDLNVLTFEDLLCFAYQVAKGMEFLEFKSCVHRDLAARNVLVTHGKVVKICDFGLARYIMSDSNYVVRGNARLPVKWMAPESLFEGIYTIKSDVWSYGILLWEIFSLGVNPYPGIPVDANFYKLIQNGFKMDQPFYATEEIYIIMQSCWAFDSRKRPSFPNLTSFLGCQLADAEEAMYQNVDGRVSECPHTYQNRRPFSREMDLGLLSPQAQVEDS
# [16] = biological target: Vascular endothelial growth factor receptor 3 (Homo sapiens) (UniProt P35916); conditions: at 0.1 µM
# [17] = biological target: Vascular endothelial growth factor receptor 3 (Homo sapiens) (UniProt P35916); conditions: at 1 µM
# [18] = biological target: Macrophage colony-stimulating factor 1 receptor (Homo sapiens) (UniProt P07333); conditions: at 0.1 µM
# [19] = biological target: Macrophage colony-stimulating factor 1 receptor (Homo sapiens) (UniProt P07333); conditions: at 1 µM
# [20] = biological target: Tyrosine-protein kinase Fyn (Homo sapiens) (UniProt P06241); conditions: at 0.1 µM
# Tyrosine-protein kinase Fyn (Homo sapiens), sequence (P06241 2-537 limits assumed): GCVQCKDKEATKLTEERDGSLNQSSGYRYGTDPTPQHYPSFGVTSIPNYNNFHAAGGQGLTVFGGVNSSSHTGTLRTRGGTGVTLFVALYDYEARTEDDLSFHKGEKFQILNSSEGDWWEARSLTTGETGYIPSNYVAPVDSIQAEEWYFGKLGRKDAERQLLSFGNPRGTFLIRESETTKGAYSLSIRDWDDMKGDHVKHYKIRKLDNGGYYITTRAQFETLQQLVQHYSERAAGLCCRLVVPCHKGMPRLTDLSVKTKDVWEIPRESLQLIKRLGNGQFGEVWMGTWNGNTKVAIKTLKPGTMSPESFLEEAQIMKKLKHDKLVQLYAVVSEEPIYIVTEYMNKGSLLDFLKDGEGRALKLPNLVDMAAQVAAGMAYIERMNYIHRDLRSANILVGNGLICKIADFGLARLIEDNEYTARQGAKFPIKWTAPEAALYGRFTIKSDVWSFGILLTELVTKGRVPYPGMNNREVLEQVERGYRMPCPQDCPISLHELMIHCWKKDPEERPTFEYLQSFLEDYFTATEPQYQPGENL
# Serine/threonine-protein kinase PLK1 (Homo sapiens), sequence (P53350 whole entry): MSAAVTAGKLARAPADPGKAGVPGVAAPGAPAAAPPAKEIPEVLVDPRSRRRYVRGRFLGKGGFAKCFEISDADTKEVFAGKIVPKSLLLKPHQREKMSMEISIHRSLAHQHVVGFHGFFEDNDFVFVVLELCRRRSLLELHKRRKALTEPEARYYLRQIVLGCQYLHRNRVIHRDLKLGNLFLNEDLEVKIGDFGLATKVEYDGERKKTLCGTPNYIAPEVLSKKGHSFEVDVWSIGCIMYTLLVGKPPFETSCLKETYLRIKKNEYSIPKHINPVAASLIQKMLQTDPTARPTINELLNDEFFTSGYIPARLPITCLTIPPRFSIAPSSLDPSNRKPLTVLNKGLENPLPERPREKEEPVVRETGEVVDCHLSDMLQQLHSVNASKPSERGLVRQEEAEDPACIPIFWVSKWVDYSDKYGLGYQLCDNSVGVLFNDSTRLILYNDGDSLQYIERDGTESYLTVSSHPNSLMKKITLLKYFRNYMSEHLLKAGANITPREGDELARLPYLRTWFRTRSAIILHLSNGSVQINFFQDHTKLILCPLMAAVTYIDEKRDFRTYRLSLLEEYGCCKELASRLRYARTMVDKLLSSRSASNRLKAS
# Serine/threonine-protein kinase Nek6 (Homo sapiens), sequence (Q9HC98 whole entry): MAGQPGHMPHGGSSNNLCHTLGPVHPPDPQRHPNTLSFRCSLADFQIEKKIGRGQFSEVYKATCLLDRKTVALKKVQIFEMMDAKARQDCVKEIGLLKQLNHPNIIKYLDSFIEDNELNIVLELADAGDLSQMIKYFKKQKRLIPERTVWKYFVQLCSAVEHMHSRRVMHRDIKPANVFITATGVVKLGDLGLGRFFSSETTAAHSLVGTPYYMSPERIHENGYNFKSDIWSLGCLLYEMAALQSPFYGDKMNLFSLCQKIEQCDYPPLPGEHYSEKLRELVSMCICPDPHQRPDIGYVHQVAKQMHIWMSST
# Vascular endothelial growth factor receptor 3 (Homo sapiens), sequence (P35916 whole entry): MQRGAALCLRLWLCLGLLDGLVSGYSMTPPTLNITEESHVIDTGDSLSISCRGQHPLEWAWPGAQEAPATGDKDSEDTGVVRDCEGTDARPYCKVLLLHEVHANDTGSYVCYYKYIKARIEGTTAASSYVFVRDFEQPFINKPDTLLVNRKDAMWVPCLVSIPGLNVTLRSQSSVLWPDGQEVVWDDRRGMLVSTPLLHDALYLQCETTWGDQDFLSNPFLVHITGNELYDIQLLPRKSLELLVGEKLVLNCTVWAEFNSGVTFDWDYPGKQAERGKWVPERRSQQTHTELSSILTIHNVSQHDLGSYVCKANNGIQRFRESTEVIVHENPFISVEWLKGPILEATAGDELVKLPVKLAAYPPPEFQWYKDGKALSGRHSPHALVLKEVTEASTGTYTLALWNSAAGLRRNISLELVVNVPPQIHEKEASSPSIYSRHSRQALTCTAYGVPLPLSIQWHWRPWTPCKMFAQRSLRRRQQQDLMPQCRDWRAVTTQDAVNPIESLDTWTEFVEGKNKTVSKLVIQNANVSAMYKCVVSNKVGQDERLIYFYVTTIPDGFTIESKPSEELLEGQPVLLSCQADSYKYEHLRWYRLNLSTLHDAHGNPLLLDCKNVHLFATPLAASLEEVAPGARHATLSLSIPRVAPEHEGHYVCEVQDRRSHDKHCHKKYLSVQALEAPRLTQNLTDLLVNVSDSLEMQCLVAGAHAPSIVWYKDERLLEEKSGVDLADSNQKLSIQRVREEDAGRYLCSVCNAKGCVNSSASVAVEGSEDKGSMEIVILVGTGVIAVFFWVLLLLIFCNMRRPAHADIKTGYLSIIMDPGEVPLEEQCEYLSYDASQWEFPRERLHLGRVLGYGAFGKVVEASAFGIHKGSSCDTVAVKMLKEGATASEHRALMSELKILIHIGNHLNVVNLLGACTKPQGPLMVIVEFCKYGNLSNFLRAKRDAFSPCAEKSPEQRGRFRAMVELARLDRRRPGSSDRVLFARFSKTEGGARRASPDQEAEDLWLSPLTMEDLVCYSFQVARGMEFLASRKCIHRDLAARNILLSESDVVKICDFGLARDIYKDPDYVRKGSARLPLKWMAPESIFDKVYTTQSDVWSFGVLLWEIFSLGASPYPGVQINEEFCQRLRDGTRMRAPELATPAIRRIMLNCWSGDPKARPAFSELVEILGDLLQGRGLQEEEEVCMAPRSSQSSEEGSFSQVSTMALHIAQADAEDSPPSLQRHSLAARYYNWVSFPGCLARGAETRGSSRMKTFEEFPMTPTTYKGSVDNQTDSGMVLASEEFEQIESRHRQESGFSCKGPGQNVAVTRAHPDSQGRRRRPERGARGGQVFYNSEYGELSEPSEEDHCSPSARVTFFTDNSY
# Macrophage colony-stimulating factor 1 receptor (Homo sapiens), sequence (P07333 whole entry): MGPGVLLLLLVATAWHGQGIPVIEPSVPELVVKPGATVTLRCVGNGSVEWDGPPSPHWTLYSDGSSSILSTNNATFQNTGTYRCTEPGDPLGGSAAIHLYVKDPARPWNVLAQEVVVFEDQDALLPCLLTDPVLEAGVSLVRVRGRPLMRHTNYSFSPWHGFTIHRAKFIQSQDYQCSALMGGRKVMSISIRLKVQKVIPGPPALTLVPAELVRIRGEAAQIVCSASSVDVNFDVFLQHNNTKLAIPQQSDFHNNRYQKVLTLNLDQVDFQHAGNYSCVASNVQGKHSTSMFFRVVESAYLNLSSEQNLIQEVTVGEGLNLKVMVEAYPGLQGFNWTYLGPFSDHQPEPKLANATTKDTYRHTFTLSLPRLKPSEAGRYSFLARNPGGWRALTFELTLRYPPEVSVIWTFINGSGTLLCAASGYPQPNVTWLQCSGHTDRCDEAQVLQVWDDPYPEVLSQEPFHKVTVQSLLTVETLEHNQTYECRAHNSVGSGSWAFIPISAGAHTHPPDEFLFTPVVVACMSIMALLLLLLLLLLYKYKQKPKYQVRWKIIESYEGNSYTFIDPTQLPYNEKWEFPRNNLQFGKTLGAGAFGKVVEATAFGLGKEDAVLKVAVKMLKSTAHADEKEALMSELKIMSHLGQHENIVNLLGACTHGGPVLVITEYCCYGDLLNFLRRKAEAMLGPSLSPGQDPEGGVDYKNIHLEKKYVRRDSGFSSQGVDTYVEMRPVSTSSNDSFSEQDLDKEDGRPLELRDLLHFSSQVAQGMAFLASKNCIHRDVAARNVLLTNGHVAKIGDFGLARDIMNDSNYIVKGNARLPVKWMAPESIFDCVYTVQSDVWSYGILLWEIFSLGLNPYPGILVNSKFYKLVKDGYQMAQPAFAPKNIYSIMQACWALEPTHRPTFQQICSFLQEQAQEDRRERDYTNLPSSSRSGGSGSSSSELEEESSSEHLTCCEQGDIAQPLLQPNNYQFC
# Serine/threonine-protein kinase Nek7 (Homo sapiens), sequence (Q8TDX7 whole entry, looked up): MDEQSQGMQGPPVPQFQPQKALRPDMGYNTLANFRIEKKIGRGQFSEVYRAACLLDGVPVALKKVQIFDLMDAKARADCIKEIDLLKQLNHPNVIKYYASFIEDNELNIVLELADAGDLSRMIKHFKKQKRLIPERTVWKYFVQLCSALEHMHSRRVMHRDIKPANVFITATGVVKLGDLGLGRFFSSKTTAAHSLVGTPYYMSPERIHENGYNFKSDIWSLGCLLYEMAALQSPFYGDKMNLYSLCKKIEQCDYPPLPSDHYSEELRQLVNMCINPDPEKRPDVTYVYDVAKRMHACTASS
Structure (SMILES),inhibition [1] [%],inhibition [2] [%],inhibition [3] [%],inhibition [4] [%],inhibition [5] [%],inhibition [6] [%],inhibition [7] [%],inhibition [8] [%],inhibition [9] [%],inhibition [10] [%],inhibition [11] [%],inhibition [12] [%],inhibition [13] [%],inhibition [14] [%],inhibition [15] [%],inhibition [16] [%],inhibition [17] [%],inhibition [18] [%],inhibition [19] [%],inhibition [20] [%]
O=C(Nc1n[nH]c2nnc(-c3cccnc3)cc12)C1CC1,0.84,0.17,1.72,0.71,-2.27,-0.09,-0.1,0.09,1.6,7.25,1.12,-0.87,2.11,1.85,-1.95,0.27,3.35,-1.71,5.46,1.64
CS(=O)(=O)CCNCc1ccoc1-c1ccc2ncnc(Nc3ccc(OCc4ccccc4)cc3)c2c1,0.42,0.71,2.1,1.71,0.9,1.71,0.7,0.9,1.09,-0.36,1.8,2.42,3.33,3.38,2.16,2.25,2.83,-0.38,6.09,1.81
